Data published in ChEMBL document CHEMBL3433997, “St. Jude Leishmania screening dataset” (2016).

Key:
Assay type in all cases: functional
[1] = biological target: Solute carrier family 2, facilitated glucose transporter member 1 (Homo sapiens) (UniProt P11166); test: ST_JUDE_LEISH: Cytotoxicity at 2uM final concentration against transgenic Leishmania Mexicana promastigotes LmGLUT1 that are glucose transport deficient and complemented with the human glucose transporter GLUT1. Activity is measured by DNA content using SYBR green in vitro
Chain of Solute carrier family 2, facilitated glucose transporter member 1 (Homo sapiens) (P11166 whole entry): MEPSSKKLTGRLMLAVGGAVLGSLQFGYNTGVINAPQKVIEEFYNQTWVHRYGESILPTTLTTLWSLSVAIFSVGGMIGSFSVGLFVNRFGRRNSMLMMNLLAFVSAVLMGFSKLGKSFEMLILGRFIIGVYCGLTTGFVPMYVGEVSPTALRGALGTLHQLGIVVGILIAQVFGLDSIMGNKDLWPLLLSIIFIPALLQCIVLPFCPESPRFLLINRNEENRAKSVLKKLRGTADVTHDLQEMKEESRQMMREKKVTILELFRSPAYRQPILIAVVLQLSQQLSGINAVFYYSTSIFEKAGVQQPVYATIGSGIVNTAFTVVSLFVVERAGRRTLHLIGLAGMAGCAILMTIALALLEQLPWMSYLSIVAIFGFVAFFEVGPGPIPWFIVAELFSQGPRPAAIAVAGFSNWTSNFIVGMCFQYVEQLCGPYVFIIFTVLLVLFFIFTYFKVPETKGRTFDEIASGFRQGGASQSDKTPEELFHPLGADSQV

[2] = biological target: Hexose transporter 1 (Plasmodium falciparum) (UniProt O97467); test: ST_JUDE_LEISH: Cytotoxicity at 2uM final concentration against transgenic Leishmania Mexicana promastigotes LmPfHT that are glucose transport deficient and complemented with the Plasmodium falciparum hexose transporter. Activity is measured by DNA content using SYBR green in vitro
[3] = biological target: Glucose transporter (Leishmania mexicana) (UniProt O61059); test: ST_JUDE_LEISH: Cytotoxicity at 2uM final concentration against transgenic Leishmania Mexicana promastigotes LmGT2 that are glucose transport deficient and complemented with the L. Mexicana glucose transporter 2. Activity is measured by DNA content using SYBR green in vitro

| SMILES | inhibition [1] | inhibition [2] | inhibition [3] |
| --- | --- | --- | --- |
| CC1=C(C(=O)OC(C)C)C(c2ccccc2Cl)C2=C(CC(c3ccccc3)CC2=O)N1 (configuration not stated) | 7.11% | 6.69% | 7.36% |
| Clc1ccc2c(Cl)c(CNCCCNc3nc4ccccc4[nH]3)[nH]c2c1 | 0.17% | 0.94% | 1.14% |
| N=C(N)NN=Cc1cc2ccccc2c2ccccc12 | 8.49% | 9.7% | 4.16% |
| COc1cc(-c2nc(C(C)(C)CN)[nH]c2-c2ccncc2)ccc1Br | 7.38% | 11.3% | 4.8% |
| CCc1ccc(C(=O)Nc2cccc(CN3CCCN(Cc4ccc(O)cc4)CC3)c2)cc1 | 2.88% | -2.75% | 3.01% |
| CCC(C)NCC(O)(c1ccc(Cl)cc1)c1ccc(Cl)cc1 (configuration not stated) | -2.33% | -0.32% | -0.2% |
| CN(C)Cc1c(O)ccc2[nH]c(-c3cccc(F)c3)nc12 | 2.87% | 2.53% | 0.64% |
| COc1ccc(CN2CCCN(Cc3cccc(NC(=O)c4cc5ccccc5s4)c3)CC2)cc1 | 0.39% | -0.1% | -1.39% |
| OC(CN1c2ccccc2Sc2ccccc21)CN(C1CCCCC1)C1CCCCC1 (configuration not stated) | 6.08% | 6.38% | 3.8% |
| CN(C)CCOc1ccc(N2CCN(CCCCNC(=O)c3ccc(/C=C/c4cc(Cl)cc(Cl)c4)cc3)CC2)cc1 | -0.63% | 0.08% | -0.38% |
| COc1ccc(CCN(C)CCCN2CCC(NC(=O)c3cccc4c(=O)c5ccccc5sc34)CC2)cc1OC | 2.6% | 1.86% | 5.63% |
| CCc1cc(NC2CCN(C)CC2)nc(Nc2cccc(OC)c2)n1 | 15% | 10% | 6.53% |
| CCCCN1CCN(CCCCNc2c3ccccc3nc3ccccc23)CC1 | 36.8% | 43.1% | 22% |
| O=C(Nc1ccc2ccccc2c1)N1CCC(NCc2cccc([N+](=O)[O-])c2)CC1 | 2.09% | 1.61% | 0.78% |
| Cc1cccc2nc(-c3ccc(-c4cccc(C(=O)N5CCCCC5C(C)O)c4)s3)[nH]c12 (configuration not stated) | 1.3% | 2.52% | 3.46% |
| COc1cc2nc(NCc3cccc(CNC(=O)c4ccc(-c5ccc(C(C)=O)cc5)cc4)c3)nc(N)c2cc1OC | 0.91% | -0.03% | 0.66% |
| COC(=O)c1cccc(CNCc2cccc(-c3ccc(-c4nc5cc(C(F)(F)F)ccc5[nH]4)cc3)c2)c1 | 2.29% | 3.53% | 2.66% |

| SMILES | inhibition [1] | inhibition [2] | inhibition [3] |
| --- | --- | --- | --- |
| COC(=O)c1cccc(CNCc2ccc(-c3ccc(-c4nc5cccc(C)c5[nH]4)cc3)cc2)c1 | 6.68% | 1.95% | 1.08% |
| CC(C)COc1ccc2ccccc2c1CNCCCCCCNCc1c(OCC(C)C)ccc2ccccc12 | 86.6% | 88.5% | 27.7% |
| COc1ccc2nccc([C@@H](O)CN3CCC(NC(=O)/C=C/c4ccc(F)c5ccccc45)CC3)c2c1 | 8.56% | 5.8% | 5.26% |
| O=C(Nc1ccc(-c2nc3ccccc3[nH]2)cc1)c1ccc(S(=O)(=O)N2CCCCCC2)cc1 | 1.06% | 2.45% | 1.91% |
| Cc1cc(N/N=C/c2ccc([N+](=O)[O-])cc2)c2ccc(F)cc2n1 | 2.33% | 3.03% | -1.86% |
| CCN(C)C(=O)n1ncc2c3c(N)nc(N)nc3ccc21 | 3.44% | 4.56% | 2.18% |
| O=C(CCn1cncn1)N1CCCC(c2[nH]c3ccccc3c2-c2ccncc2)C1 (configuration not stated) | -2.2% | -3.57% | 1.39% |
| CS(=O)(=O)Cc1cccc(Nc2ncc(Cl)c(Nc3cccnc3C(N)=O)n2)c1 | 11.5% | 12.6% | 15.6% |
| O=C(Nc1cccc(-c2ccc(-c3nc4cc(C(F)(F)F)ccc4[nH]3)cc2)c1)c1ccoc1 | -0.21% | 1.44% | 0.98% |
| CCCCCC(C)C(C)c1cc(O)c2c(c1)OC(C)(C)CC2=Cc1ccncc1 (configuration not stated) | 12.6% | 11.5% | 10.7% |
| CC1CN(c2ccc3[nH]cc(Sc4ccc(-c5cccs5)cc4)c3c2)CC(C)N1 (configuration not stated) | -0.79% | -1.78% | -1.36% |
| Cc1cc(C)c(C(=O)Nc2ccc3nc(C)cc(N)c3c2)c(C)c1 | -0.82% | 1.52% | 2.61% |
| O=C1C[C@@H]([S+]([O-])Cc2nccs2)N1CCOCCCCCCc1ccc(Cl)cc1 (some centres not stated) | 9.09% | 8.24% | 9.2% |
| O=C(NC1CC1)c1cnc(N2CCC(Cc3ccccc3)CC2)c(Cl)c1 | 0.75% | -0.08% | -0.03% |
| Cc1c(Cl)ccc2c(C(=O)Nc3ccncc3)cc(-c3cccnc3)nc12 | -4.52% | -2.06% | -2.1% |
| CN1CCN(CC(=O)Nc2ccc(-c3csc(-c4nc5ccccc5[nH]4)c3)cc2)CC1 | -0.59% | 0.35% | -2.28% |
| NCc1ccc(CNCc2cccc(-c3cccc(-c4nc5ccccc5[nH]4)c3)c2)cc1 | 1.02% | -3.61% | 3.76% |
